# The entries come from a sample that favours hits as a whole.
# Tb PYK inh = qHTS of Trypanosoma Brucei Inhibitors. pyruvate kinase (Trypanosoma brucei), Q57TT1. TbPYK enzyme, Kinase-Glo Plus ATP luminescence, 45 min. Potency, µM (top dose mostly 76.8 µM), hits mostly inhibitors. actives 0.12% (n = 410,000); further: nearly all actives have a fitted effect of over 50% in size
#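 Luminescent Kinase-Glo Plus end-point after 45 min room-temperature reaction of T. brucei pyruvate kinase started with 130 uM ADP (final). Buffer TEA 50 mM pH 7.2 with KCl, MgCl2, BSA, Tween-20; titration-based qHTS with fitted concentration-effect curves.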
# Shiga inhibitor = A qHTS for Small Molecule Inhibitors of Shiga Toxin; Vero cells, Shiga toxin protein synthesis inhibition reporter; inhibition, % at 38.7 µM; actives 9.2% (n = 290,000); AID 2315, 2010; in the data active means inhibition mostly above about 28%, no sharp cut-off; inactive means mostly below about 43%
# LmPK inh = qHTS Assay for Inhibitors of Leishmania Mexicana Pyruvate Kinase (LmPK); Q27686; purified LmPK, Kinase-Glo ATP luminescence, 1 h; Potency, µM (doses to about 57.5 µM), actives largely listed as inhibitors; actives 0.37% (n = 290,000)
# Target sequence (Q27686 whole entry, looked up): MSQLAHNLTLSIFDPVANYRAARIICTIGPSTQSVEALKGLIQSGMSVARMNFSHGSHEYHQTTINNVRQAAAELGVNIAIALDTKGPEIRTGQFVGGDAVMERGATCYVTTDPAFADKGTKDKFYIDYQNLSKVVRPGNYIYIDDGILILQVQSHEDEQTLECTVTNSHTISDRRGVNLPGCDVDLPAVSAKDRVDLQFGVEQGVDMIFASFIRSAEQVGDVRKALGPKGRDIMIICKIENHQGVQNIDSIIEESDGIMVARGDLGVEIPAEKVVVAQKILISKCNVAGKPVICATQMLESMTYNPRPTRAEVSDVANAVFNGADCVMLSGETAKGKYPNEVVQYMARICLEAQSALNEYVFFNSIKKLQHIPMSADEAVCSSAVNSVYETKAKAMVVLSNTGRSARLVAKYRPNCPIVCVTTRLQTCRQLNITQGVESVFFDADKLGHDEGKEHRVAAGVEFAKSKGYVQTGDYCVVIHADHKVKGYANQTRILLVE
#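 Purified LmPK (0.1 nM) converted ADP (0.1 mM) to ATP with PEP (0.5 mM) in imidazole buffer pH 7.2 with KCl and MgCl2, 1 h at room temperature. ATP was read by Kinase-Glo luminescence; data normalized to uninhibited and no-enzyme controls.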
# Sm TGR inh = qHTS Assay for the Inhibitors of Schistosoma Mansoni Peroxiredoxins. Schistosoma mansoni thioredoxin glutathione reductase (TGR), Q962Y6. Potency, µM (series often up to 114 µM), actives largely listed as inhibitors. actives 3% (n = 360,000). purified TGR, DTNB reduction, TNB absorbance 405 nm; further: nearly all actives have a fitted effect of over 60% in size
#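 Kinetic colorimetric format: TGR-catalysed, NADPH-driven DTNB reduction monitored via TNB absorbance. Enzyme dispensed at 20 nM; compound exposure 15 min at room temperature before reaction start.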
# CHX counter = Cycloheximide Counterscreen for Small Molecule Inhibitors of Shiga Toxin; actives 12% (n = 300,000); max response, %; cell reporter, cycloheximide protein synthesis inhibition counterscreen; in the data active means max response mostly above about 13%, no sharp cut-off; inactive means mostly below about 14%; further: read at 38.3 µM for the half of the compounds with a filed dose
# FBPA Giardia inh = qHTS Assay for Inhibitors of Fructose-1,6-bisphosphate Aldolase from Giardia Lamblia. purified Giardia FBPA. Potency, µM (highest dose often 59.6 µM), most hits filed as inhibitors. actives 0.71% (n = 290,000). AID 2451, 2010; further: nearly all actives have a fitted effect of over 55% in size
#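 Giardia FBPA (40 nM reagent) was preincubated 10 min at RT with compound (up to 57.5 uM final), then substrate plus GAPDH/TPI/NAD/arsenate coupling system with diaphorase/resazurin was added; resorufin fluorescence (525/598 nm) was read after 20 min.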
# Hits are given with their value; i = inactive; ? = inconclusive; nt = no result given; [ ] = another dose, or the depositor's remark. Unless noted, the call rests on the fitted dose curve; in most records, active means well fitted curve in the direction sought with a large enough effect; inconclusive means small, poorly fitted or top-dose-only effect, or another doubt; inactive means no such curve, though single readings can be large; an effect the other way counts as inactive or inconclusive.
SMILES,Tb PYK inh,Shiga inhibitor,LmPK inh,Sm TGR inh,CHX counter,FBPA Giardia inh
Cn1cccc1C(=O)NC(=O)COC(=O)C12CC3CC(CC(O)(C3)C1)C2,i,53,?,i,43,i
CC(C)Cc1cc(C(=O)Nc2c(F)cc(F)cc2Br)no1,i,36.8,i,i,i,i
COc1c(O)cc2oc3cc(O)c(CC=C(C)C)c(O)c3c(=O)c2c1CC=C(C)C,nt,nt,nt,nt,nt,i
C=C(C)CN=c1scc(C)n1/N=C/c1ccco1,i,i,i,i,i,i
Cc1noc(C)c1S(=O)(=O)N(C)C[C@H]1Oc2ccc(NC(=O)CCC(F)(F)F)cc2C(=O)N([C@H](C)CO)C[C@@H]1C,i,nt,nt,nt,nt,nt
CC(=O)Nc1cc(-c2nc3cc(Cl)ccc3o2)ccc1C,i,nt,nt,i,nt,nt
COCCn1c(=O)cnc2cnc(N3CCN(C)CC3)nc21,nt,nt,nt,nt,nt,i
Cc1cc(OCCN2CCOCC2)ccc1C(C)C,i,59.7,i,i,48.4,i
CO[C@H]1/C=C\C=C(\C)C(=O)NC2=CC(=O)C(NCCN(C)C)=C(C[C@@H](C)C[C@H](OC)[C@H](O)[C@@H](C)/C=C(/C)[C@@H]1OC(N)=O)C2=O,i,nt,nt,nt,nt,nt
O=C1CSc2ccc(S(=O)(=O)CCC(=O)NC3CCCCC3)cc2N1,i,i,i,22µM,i,nt
COCC(C)NC(=O)/C=C/c1ccc(OC)cc1 (stereo not drawn),i,i,i,i,19,i
CCOC(=O)COc1ccc(Br)cc1/C=C1\SC(N)=NC1=O,i,i,i,i,i,i
Cn1c(NCCCCO)nc2c1c(=O)n(Cc1ccc(Cl)cc1)c(=O)n2C,i,nt,nt,i,nt,nt
C[C@@H]1C(=O)NC2=Nc3cccc(Cl)c3CN21,i,nt,nt,nt,nt,i
CC(=O)c1ccc(NC(=O)c2cc3nc4c(c(C(F)(F)F)n3n2)CCCC4)cc1,nt,59.9,i,i,38.0,i
O=C1c2ccccc2C(=O)N1Cc1ccco1,i,i,i,i,i,i
Cc1cccnc1NC(=S)Nc1ccc(Br)cc1Cl,i,126.2,i,?,78.8,i
O=[N+]([O-])c1ccc(N/N=C/c2cccs2)nc1,i,nt,nt,nt,nt,nt
COc1cccc(CNC(=O)c2ccc(C3SCCS3)cc2)c1,i,i,i,i,26.4,nt
COCC(=O)NC1CCN(CC(=O)Nc2ccc(OC)cc2[N+](=O)[O-])CC1,i,i,i,i,i,i
COc1ccc(C(=O)Nc2ccc(OCc3cc(=O)n4ccccc4n3)cc2)cc1,i,nt,nt,i,nt,nt
CN1CCc2c(sc(NC(=O)c3ccco3)c2C(N)=O)C1,i,i,i,i,17.2,i
CC1=CC(=C2C(=O)c3ccccc3C2=O)C=C(C)O1,i,i,i,i,11.3,i
Cc1nnsc1S(=O)c1ccc(Cl)cc1 (stereo not drawn),i,i,i,i,i,i
Cc1occc1C(=O)NNC(=S)NCc1ccccc1,i,i,i,i,i,i
SMILES,Tb PYK inh,Shiga inhibitor,LmPK inh,Sm TGR inh,CHX counter,FBPA Giardia inh
CCOC(=O)Nc1ccc(NS(=O)(=O)c2ccc(C)cc2)cc1,i,i,i,i,i,i
O=C(OC(c1ccccc1)c1nccc2ccccc12)c1cccc([N+](=O)[O-])c1 (stereo not drawn),i,i,i,i,32,i
COc1ccc(C2=C/C(=C\c3ccccc3OC(C)=O)C(=O)O2)cc1,i,103,i,?,22,i
Cc1c(C=C(C#N)c2ccc([N+](=O)[O-])cc2)c(=O)n(-c2ccccc2)n1C,i,nt,nt,nt,nt,nt
CCOC(=O)c1ccc2nc3c(cc2c1)CCS3,i,71.3,i,i,47.6,i
CCCNC(=O)NCCC12CC3CC(CC(C3)C1)C2,i,65,i,i,45,i
CCC(=O)Nc1ccc(C(=O)OCC(=O)c2cccs2)cc1,i,55,i,i,31,i
CC1=C/C(=C(/c2ccc(O)c(C)c2)c2ccccc2S(=O)(=O)O)C=CC1=O,i,nt,nt,i,nt,nt
CC(=O)Nc1cccc(C(=O)OCC(=O)NC(=O)Cc2ccccc2)c1,i,nt,nt,i,nt,nt
CC(C)(C)NC[C@@H](O)COc1nsnc1N1CCOCC1,nt,nt,nt,nt,nt,i
COc1ccccc1CNC(=O)c1c[nH]c2ccc(S(=O)(=O)Nc3cc(C)cc(C)c3)cc2c1=O,i,nt,nt,i,nt,nt
O=C(Nc1cccnc1Cl)c1cccs1,i,i,i,i,i,i
CC(c1ccccn1)N(C)C(=O)c1ccc2nc(Cc3ccccc3F)oc2c1 (stereo not drawn),i,72,i,i,53,nt
CC(=O)N1CCN(C(=S)NCCc2ccccc2)CC1,i,i,i,i,i,i
CC(=O)COC(=O)C1CCN(S(=O)(=O)c2cc([N+](=O)[O-])ccc2Cl)CC1,i,i,i,7.94µM,i,?
COc1ccc(C(NC(=O)/C=C\c2ccco2)c2ccc(OC)c(OC)c2)cc1 (stereo not drawn),?,105,i,13µM,25,i
Cc1ccnc(NC(=O)c2ccccc2[N+](=O)[O-])c1,i,i,i,i,18.9,i
c1ccc(-c2nc(N3CCOCC3)s[n+]2-c2ccccc2)cc1,2.51µM,40.0,i,i,57.2,i
O=C(Nc1c2c(nn1-c1cccc(Cl)c1)CS(=O)(=O)C2)c1ccco1,i,i,i,44.7µM,i,i
O=C(Nc1ccc(Cl)cc1C(=O)Nc1ccccn1)c1ccco1,i,i,i,i,i,i
C=CC1=C2C=C(C3CC3)N(Cc3ccccc3)C=C2C(=O)C(C)(OC(=O)c2ccco2)C1=O (stereo not drawn),nt,nt,i[11.5 µM],nt,nt,?
O=C(Nc1scc(-c2ccc(Br)cc2)c1C(=O)O)c1ccccc1F,i,nt,nt,nt,nt,nt
Cc1ccc2c(C)c3ccc4ccccc4c3c[n+]2c1,i,nt,nt,nt,nt,nt
O=C(CCc1nc(-c2ccccn2)no1)NCc1ccc2c(c1)OCO2,i,i,i,i,i,i
Cc1ccc(NC(=O)C(Cc2ccccc2)n2cccc2)cc1C (stereo not drawn),i,nt,nt,i,nt,nt
Cc1ccc(-c2cc(C(=O)N3CC(C)CC(C)C3)c3ccccc3n2)o1 (stereo not drawn),?,i,i,22µM,i,i
Cc1nc2ccccc2nc1N1CCCC1,i,39.7,i,i,i,i
O=C(NCc1ccccn1)c1ccc(Cl)cc1Cl,i,51,i,i,28,i
